# The list is not random: actives were taken first. Their share in the collection is about 4.8%.
# D3 ag: qHTS of D3 Dopamine Receptor Agonist: qHTS; D(3) dopamine receptor (Homo sapiens), P35462; D3R DiscoveRx beta-arrestin cells, luminescence, 90 min; max activation, %; actives 0.58% (n = 410,000); AID 652048, 2013; in the data active = max activation above about 30%; also: 0% is about no effect
# Target sequence (P35462 whole entry, looked up): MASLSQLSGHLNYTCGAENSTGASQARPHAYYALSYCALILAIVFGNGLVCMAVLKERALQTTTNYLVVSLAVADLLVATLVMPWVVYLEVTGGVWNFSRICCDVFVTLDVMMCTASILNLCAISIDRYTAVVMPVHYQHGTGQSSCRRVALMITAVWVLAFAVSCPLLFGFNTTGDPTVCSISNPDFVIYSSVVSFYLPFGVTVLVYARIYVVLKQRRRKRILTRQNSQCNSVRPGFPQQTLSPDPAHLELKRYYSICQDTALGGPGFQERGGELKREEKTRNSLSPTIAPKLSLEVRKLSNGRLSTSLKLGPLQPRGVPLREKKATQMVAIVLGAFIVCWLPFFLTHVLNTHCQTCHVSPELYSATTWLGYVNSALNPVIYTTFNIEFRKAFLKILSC
#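 Agonist-mode cell screen: cells plated at 1500/well and incubated overnight at 37 °C, then exposed to library compounds for 90 min at 37 °C. Detection reagent was added for 30–60 min at room temperature, and luminescence was read.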
# HepG2 viability: qHTS for Inhibitors of TGF-b: Cytotox Counterscreen; HepG2 CAGA-GFP viability, ATP luminescence, 18 h; Potency, µM (series often up to 46.1 µM), for the others: top-dose activity change, negative = cytotoxicity, actives largely listed as cytotoxic; actives 0.76% (n = 410,000); AID 588856, 2011; also: potency is read from the fitted curve at half-maximal effect
#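 HepG2 CAGA-GFP cells (1000/well, DMEM with 1% FBS) received compound, then TGF-beta at 500 pg/mL final, and were incubated 18 hours at 37 degrees C. Viability was read by CellTiter-Glo luminescence. Media-only wells were set as complete cell-killing and DMSO as no toxicity.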
# S2 tox: Viability Counterscreen for Primary qHTS for Inhibitors of ATXN expression. S2 cells (HEK-293 line with an ATXN2-luciferase reporter) viability, CellTiter-Fluor protease fluorescence, 24 h. Potency, µM (doses to about 56.7 µM), usual class: cytotoxic. actives 0.49% (n = 400,000). AID 651635, 2014; also: potency is read from the fitted curve at half-maximal effect; nearly all actives have a fitted effect of over 40% in size
# TGFb inhibitor: qHTS for Inhibitors of TGF-b | HepG2 CAGA-GFP TGF-b/SMAD3 reporter, GFP fluorescence, 18 h; TGF-beta stimulated, 500 pg/mL final | Potency, µM (top dose mostly 46.1 µM), without a hit: at the top dose activity, negative = inhibition, hits mostly inhibitors | actives 1.2% (n = 410,000) | AID 588855, 2011; also: potency is read from the fitted curve at half-maximal effect; % is scaled to controls: 0 for no effect and ±100 for the full control effect; nearly all actives have a fitted effect of over 65% in size
#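 Read-out: total well GFP (ex488/em500-530) summed from mean per-cell fluorescence. Cells: HEPG2 CAGA-GFP, 1% FBS DMEM, 18 h at 37 degrees C with 500 pg/mL final TGF-beta. Unstimulated wells served as the full-inhibition control; stimulated DMSO wells = 0%.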
# DRD3 antagonist: qHTS of D3 Dopamine Receptor Antagonist: qHTS. D3R cells, DiscoveRx beta-arrestin luminescence, antagonist mode; hits give low values. max response, negative = inhibition, %. actives 2.5% (n = 360,000); in the data active = max response below about -50%; inconclusive = no clear call, values can overlap the other calls; also: % is scaled to controls: 0 for no effect and ±100 for the full control effect
#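 Cells plated overnight at 1500 cells/well, then exposed to library compounds with dopamine controls for 90 minutes at 37 degrees C. DiscoveRx reagent added for 30–60 minutes at room temperature; luminescence read, quantitative HTS format.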
# ATXN2 expr inh: Primary qHTS for Inhibitors of ATXN expression; actives 0.72% (n = 360,000); AID 1745845, 2022; HEK-293 ATXN2-luciferase reporter, luminescence, 24 h; Potency, µM (series often up to 57 µM), inactives show at the highest dose activity change, negative = inhibition, usual class: inhibitors; also: potency is read from the fitted curve at half-maximal effect; % is scaled to controls: 0 for no effect and ±100 for the full control effect; nearly all actives have a fitted effect of over 55% in size
#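 qHTS (up to 57 uM final) was run with 24 h compound exposure of reporter cells at 37 °C. Each well was multiplexed: SteadyGlo luminescence measured ATXN2-luciferase expression after a fluorogenic Gly-Phe-AFC viability readout (25 uM final).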
# An asterisk follows results filed as active; i = inactive; ? = inconclusive; . = no result given; ! = not confirmed by another sample; [ ] = dose if it differs, or a comment. Unless noted, calls follow the shape of the dose curve; as a rule, active = well fitted curve in the direction sought with a large enough effect; inconclusive = small, poorly fitted or top-dose-only effect, or another doubt; inactive = no such curve, though single readings can be large; an effect the other way counts as inactive or inconclusive.
SMILES,D3 ag,HepG2 viability,S2 tox,TGFb inhibitor,DRD3 antagonist,ATXN2 expr inh
CC1(C)CC[C@]2(C(=O)O)CC[C@]3(C)C(=CC[C@@H]4[C@@]5(C)CC[C@H](O)C(C)(C)[C@@H]5CC[C@]43C)[C@@H]2C1,8,2%,i,-15%,30,-1%
CCn1c(SCC(=O)Nc2ccccc2F)nnc1-c1ccoc1C,-25,4%,i,2%,-55*,-9%
Brc1cccc[n+]1CCCC[n+]1ccccc1Br,.,-16%,.,8%,.,.
CCOC(=O)c1cc(OC)c2cccc(CN3CCCC(C)(C(=O)NCCOC)C3)c2c1 (stereo unspecified),-1,-48%,20µM*,-27%,-3,?
CCOc1ccc(-c2c(C)nn3c(C)c(C(=O)NCC(C)c4ccccc4)cnc23)cc1OCC (stereo unspecified),3,-10%,.,-25%,.,.
COc1ccc(CN2C(=O)C(Cc3ccccc3)Nc3ncnc(N4CCOCC4)c32)cc1 (stereo unspecified),-15,-14%,i,1%,?,0%
COC(=O)NNC(=O)/C=C/c1ccccc1,2,-7%,i,-8%,19,2%
CNc1sc(C(=O)c2ccc(F)cc2)c(N)c1-c1nc2ccccc2s1,-42,0%,i,-21%,-76*,35%
O=C(NC[C@@H]1CCCO1)c1cccc2c1C(=O)c1ccc(N3CCOCC3)cc1S2(=O)=O,27,4%,?,13%,72,0%
CCc1cc2c(NCCN3CCCCC3)ncnc2s1,-11,-20%,i,-3%,-86*,-17%
Cc1cc(C(=O)N/N=C/c2ccc([N+](=O)[O-])s2)n[nH]1,5,18µM*,?,11µM*,-22,14µM*
COc1ccccc1NC(=S)NNC(=O)c1nn(C)c(C)c1Br,-16,-51%,i,-3%,0,22%
CCc1ccc(C(=O)C[N+]2(C)CCOCC2)cc1,.,-18%,.,15%,.,.
C=CCC1Cc2c(cccc2[N+](=O)[O-])C(CC=C)N1 (stereo unspecified),41*,-21%,i,5%,8,1%
Cc1ccc(S(=O)(=O)N2CCN(CCOc3cccc(C)c3)CC2)cc1,-16,-32%,i,?,-55*,-25%
COc1ccc2c(c1)C(SCC(=O)NCCc1ccc(Cl)cc1)CC(C)(C)O2 (stereo unspecified),-5,-30%,?,?,7,28µM*
CCCCC[C@H]1CN(C2CCCCC2)C(=O)[C@@H]1CC(=O)NCc1ccccc1,22,16µM*!,.,11µM*,7,?
CSCCCN1CCC(n2nccc2NC(=O)CCCc2ccccc2)CC1,-47,23%,i,-4%,-50*,1%
Fc1ccc(Nc2nc(SCc3ccccc3F)nc3ccccc23)cc1,16,-104%,.,?,.,.
O=S(=O)(c1ccccc1)c1nnn2c1nc(Nc1ccccc1)c1cc(Cl)ccc12,-8,-13%,i,8%,.,-6%
CN1CCN(N)CC1,.,.,i,.,.,-4%
O=C(NCCCN1CCc2ccccc2C1)C1CCN(S(=O)(=O)N2CCC3(CC2)OCCO3)CC1,-12,-12%,i,-14%,-65*,.
CCOC(=O)C1CCN(Cc2cccc(OCc3ccccc3)c2)CC1,3,-3%,i,-12%,-66*,.
CCOc1ccc(S(=O)(=O)NCCc2c(C)[nH]c3c(Cl)cccc23)cc1C,-10,18µM*,i,16µM*,.,?
CCN1CCCC1CNC(=O)c1cc2c(OC)c(OC)c(OC)cc2[nH]1 (stereo unspecified),-44,6%,i,4%,-61*,9%
SMILES,D3 ag,HepG2 viability,S2 tox,TGFb inhibitor,DRD3 antagonist,ATXN2 expr inh
O=C(/C=C/c1ccncc1)c1ccc(NC(=O)c2ccccc2F)cc1,-24,5µM*,?,13µM*,-67*,-14%
COC(=O)C1=C(C(=O)OC)[C@@H]2N(C)c3ccc(OC)cc3[C@@]23C[C@@H](C(=O)OC)N(C(=O)C2CCC2)C3=N1,0,-8%,i,-20%,-5,-9%
O=C(N/N=C/c1c[nH]c2ccccc12)c1cc(-c2ccc(-c3ccccc3)cc2)n[nH]1,35*,-76%,.,?,16,?
CCN(C[C@H]1N[C@@](Cc2ccccc2)(C(=O)OC)[C@H]2C(=O)N(Cc3ccccc3)C(=O)[C@@H]12)C(=O)NC(C)C,15,-10%,i,-17%,19,3%
CCN(CC)CCN(C(=O)/C=C/c1cccs1)c1nc2ccc(C)cc2s1,11,-4%,i,3%,-28,.
CCCCNC(=O)Cn1c(SCc2cccc(F)c2)nc2ccncc21,.,-9%,.,-11%,.,.
CCOC(=O)CN1C(=O)NC2(CCCc3ccccc32)C1=O (stereo unspecified),-15,2%,i,0%,-68*,-11%
O=C(/C=C/c1ccccc1)c1ccc2ccccc2c1,-19,20µM*,i,?,-51*,62%
Cc1ccc(CCNC(=O)Cn2ncc3c(=O)oc4ccccc4c32)cc1,0,-13%,i,-6%,.,4%
C=CC(=O)N1C/C(=C/c2ccc(F)cc2)C(=O)/C(=C\c2ccc(F)cc2)C1,-5,20µM*,7.1µM*,?,-61*,5.6µM*
COCCNC(=O)Cn1cc(/C=C(\C#N)C(=O)NC2CCCC2)c2ccccc21,-5,-5%,i,4%,-60*,.
CC(C)(C)C(=O)NNC(=O)C1CC1(c1ccccc1)c1ccccc1 (stereo unspecified),45*,11%,i,10%,19,-19%
CCc1nc2nc(C)cc(Nc3cc(C)ccc3C)n2n1,5,-5%,?,4%,.,-3%
COc1ccc(S(=O)(=O)N2CCC(c3nnc(-c4ccccc4C)o3)CC2)c(OC)c1,10,-19%,7.9µM*,?,.,3.5µM*

# Screens (PubChem)
